Results on 19 molecules are retold here after PubChem BioAssay (EPA / NIEHS).

Records with an inconclusive call do not appear. The source made the active and inactive calls. How the source made its calls: active means hit-call score of the fitted dose curve at least 0.9, where 1 is the maximum; inconclusive means response in the unintended direction; inactive means score below 0.9.

Cellular tumor antigen p53 (Homo sapiens), sequence (P04637 whole entry, looked up): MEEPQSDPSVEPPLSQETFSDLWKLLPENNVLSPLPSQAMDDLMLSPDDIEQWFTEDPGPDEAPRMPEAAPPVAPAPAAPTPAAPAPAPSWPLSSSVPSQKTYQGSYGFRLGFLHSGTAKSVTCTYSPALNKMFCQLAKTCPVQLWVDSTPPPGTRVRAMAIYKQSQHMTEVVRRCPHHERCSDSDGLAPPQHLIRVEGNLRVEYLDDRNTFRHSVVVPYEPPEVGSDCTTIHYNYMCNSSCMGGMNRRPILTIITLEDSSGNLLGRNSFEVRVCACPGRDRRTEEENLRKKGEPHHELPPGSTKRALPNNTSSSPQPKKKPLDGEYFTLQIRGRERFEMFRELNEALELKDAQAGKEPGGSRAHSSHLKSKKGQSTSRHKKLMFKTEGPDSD

The test deals with Cellular tumor antigen p53 (Homo sapiens) (UniProt P04637). Put plainly: TOX21_p53_BLA_p3_ratio: Tox21 HCT-116 p53 Agonism Beta-lactamase Assay, Ratio, Phase 3 (AID 2283596). The essentials:
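HCT116 p53-bla cells (4000/well) given compound in DMSO (217-fold dilution) after 5 h, incubated 16 h at 37C. CCF4-AM substrate 2 h at room temperature; 460/530 nm emission ratio, gain fitted against DMSO.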
On to `CNC(=O)[C@H](Cc1c[nH]c2ccccc12)NC(=O)[C@@H](CC(=O)NO)CC(C)C`, for which the outcome was inactive. For the molecule `CCN(CC)CCNC(=O)COc1ccc(OC)cc1`, the outcome was inactive. To `C1CCCNCCC1` belongs “inactive”; to `CCCOC(=O)c1ccccc1O`, “inactive”; to `O=C(O)COc1ccccc1/C=N/NC(=O)c1ccncc1`, “inactive”. `Cc1cc(C)cc([N+](=O)[O-])c1`: the result was inactive. `COC(=O)C(C)O` (centres undefined): the outcome was inactive. Consider `CCNC(=O)C1CC(C)CCC1C(C)C` (centres undefined), for which the result was inactive. Take `C=CC[N@@+]12CC[C@@]34c5ccccc5N5/C=C6/[C@H]7C[C@H]8[C@@]9(CC[N@@+]8(CC=C)C/C7=C/CO)c7ccccc7N(/C=C(/[C@@H](C[C@@H]31)/C(=C\CO)C2)[C@H]54)[C@@H]69`: the result was inactive. To `NS(=O)(=O)c1cc(-c2nn[nH]n2)c(NCc2cccs2)cc1Cl` belongs “inactive”; to `O=C(O)CP(=O)(O)O`, “inactive”. To `CCOC(=O)CC(=O)C(=O)OCC` belongs “inactive”; to `COc1cc(C(=O)NC2CCCNC2)cc(OC)c1OC` (centres undefined), “inactive”.

Regarding `CN(CCOc1ccc(NS(C)(=O)=O)cc1)CCc1ccc(NS(C)(=O)=O)cc1`, the result was inactive. On to `CCC(C)(C)CC`, for which the outcome was inactive. Turning to `CS(=O)(=O)c1ccc([C@@H](O)[C@@H](COC(=O)CN)NC(=O)C(Cl)Cl)cc1`, the outcome was inactive. For `CN1CCOC(c2ccccc2)c2ccccc2C1` (centres undefined), the result was inactive. `CC(=O)c1ccc(Cl)c(Cl)c1Cl`: the result was inactive. Turning to `CCOC(=O)CCC(=O)O[C@H]1[C@H](O[C@@H]2[C@@H](C)[C@H](O[C@H]3C[C@@](C)(OC)[C@@H](O)[C@H](C)O3)[C@@H](C)C(=O)O[C@H](CC)[C@@](C)(O)[C@H](O)[C@@H](C)C(=O)[C@H](C)C[C@@]2(C)O)O[C@H](C)C[C@@H]1N(C)C`, the result was inactive.
